# Data: article PMC4336329 (PLoS ONE, 2015)
# The campaign covered roughly 310,000 compounds. About 14,000 (4.5%) showed an effect of 50% or more. The effect is printed as a negative number. This excerpt belongs to a sample that is enriched for strong results.
# Target: human ether-à-go-go-related gene (hERG) potassium channel (human, UniProt Q12809)
# Assay: primary screen, population patch clamp on CHO cells stably expressing hERG; higher = less effect of the substance
# 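Also: peak tail current of the secondary pulse compared with the same well before compound.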
# Sequence of human ether-à-go-go-related gene (hERG) potassium channel (Q12809 whole entry, looked up): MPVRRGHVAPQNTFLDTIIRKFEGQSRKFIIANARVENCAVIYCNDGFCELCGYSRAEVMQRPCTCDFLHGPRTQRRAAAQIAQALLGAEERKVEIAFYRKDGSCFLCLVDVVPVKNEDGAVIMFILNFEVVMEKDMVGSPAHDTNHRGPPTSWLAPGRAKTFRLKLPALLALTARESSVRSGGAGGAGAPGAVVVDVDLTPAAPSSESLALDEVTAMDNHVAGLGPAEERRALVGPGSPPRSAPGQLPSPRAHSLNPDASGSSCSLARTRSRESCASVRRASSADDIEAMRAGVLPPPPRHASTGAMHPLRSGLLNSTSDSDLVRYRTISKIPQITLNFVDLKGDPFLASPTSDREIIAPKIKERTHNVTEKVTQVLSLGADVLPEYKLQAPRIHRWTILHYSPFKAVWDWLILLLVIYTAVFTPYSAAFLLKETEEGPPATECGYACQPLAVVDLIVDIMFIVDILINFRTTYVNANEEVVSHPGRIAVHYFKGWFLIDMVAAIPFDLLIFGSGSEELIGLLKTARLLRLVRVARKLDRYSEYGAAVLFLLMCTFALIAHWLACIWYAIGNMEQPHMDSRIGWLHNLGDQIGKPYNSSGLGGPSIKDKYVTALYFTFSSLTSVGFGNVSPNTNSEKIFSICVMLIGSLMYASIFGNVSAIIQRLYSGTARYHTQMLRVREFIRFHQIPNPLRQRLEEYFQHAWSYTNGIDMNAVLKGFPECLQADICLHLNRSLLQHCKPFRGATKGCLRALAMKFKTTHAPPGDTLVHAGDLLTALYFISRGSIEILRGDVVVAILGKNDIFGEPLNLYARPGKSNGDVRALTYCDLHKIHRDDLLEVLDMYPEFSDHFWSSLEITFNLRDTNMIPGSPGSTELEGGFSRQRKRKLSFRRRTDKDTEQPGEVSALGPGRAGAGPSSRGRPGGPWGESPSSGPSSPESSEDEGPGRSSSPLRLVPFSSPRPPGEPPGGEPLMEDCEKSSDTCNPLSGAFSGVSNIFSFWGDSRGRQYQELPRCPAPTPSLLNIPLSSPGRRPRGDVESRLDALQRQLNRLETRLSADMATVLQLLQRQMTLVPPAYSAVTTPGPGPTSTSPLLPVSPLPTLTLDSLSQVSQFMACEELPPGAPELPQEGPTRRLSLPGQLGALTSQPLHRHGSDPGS
row,SMILES,"hERG current change (%, negative = inhibition) at 10uM"
1,Cc1cc(C)cc(NC(=O)C2CCCN2S(=O)(=O)c2ccc3c(c2)C(C)(C)C(=O)N3C)c1 (centres unmarked),-38.7%
2,COc1cc(/C=N/NC(=O)Cc2ccccc2)ccc1Oc1ccc([N+](=O)[O-])cc1[N+](=O)[O-],1.03%
3,CC(=O)c1ccc(OCC(O)CN2CCN(c3ccccn3)CC2)cc1.Cl (centres unmarked),-25.8%
4,CCCc1cc(=O)[nH]c(SCC(=O)c2c(N)n(C3CC3)c(=O)[nH]c2=O)n1,6.85%
5,COc1cccc(C(=O)N2CCN(C3CCC(c4ccccc4)CC3)CC2)c1OC.O=C(O)C(=O)O (centres unmarked),-10.1%
6,COC(=O)C1=C(c2ccccc2)C[C@@H]2CC[C@H]1N2C(=O)NCc1cccc2ccccc12,-12.2%
7,COc1cc2c(cc1OC)C(COc1ccc(F)cc1)NCC2 (centres unmarked),-26.8%
8,O=C(c1ccc(F)cc1)C1CCN(Cc2ccc(F)cc2)CC1,-47.7%
9,Cc1ccc(C(=O)NCCCn2ccnc2)cn1,4.36%
10,COc1ccc(C(=O)N2CCN(c3ccc([N+](=O)[O-])c(NCCc4ccc(OC)c(OC)c4)c3)CC2)cc1,4.2%
11,O=c1c2ccccc2nc(SCc2nnc(-c3ccccc3Br)o2)n1-c1ccccc1,-1.38%
12,OCC(O)C(O)C(O)C(O)C1NCCS1 (centres unmarked),0.867%
13,COC(=O)c1c(C)n(Cc2ccccc2)c2ccc(O)cc12,14.8%
14,CCC(C)NC(=O)C1CCCN(C(=O)NC2CCCCC2)C1 (centres unmarked),13.8%
15,COc1ccc(CCN(C)C2CCCN(S(=O)(=O)c3ccc(C)cc3)C2)cc1OC (centres unmarked),-78%
16,COC(=O)[C@@H]1CCCN1C(=O)CCc1nnc(C2CCCCC2)o1,6.94%
17,COc1ccc(C(=O)N2CCN(Cc3ccccc3)CC2)cc1[N+](=O)[O-],-52%
18,CC1CN(CCCSc2ccc(Cl)cc2)CC(C)O1.O=C(O)C(=O)O (centres unmarked),-47.9%
19,O=C(Cc1ccc([N+](=O)[O-])cc1)N/N=C/c1cccnc1,-9.63%
20,Cc1cc2[nH]c(=O)c(=O)[nH]c2cc1S(=O)(=O)Nc1cccc(Cl)c1C,-0.165%
21,CC(=O)c1cccc(CN2CCCC(C(=O)c3ccc4c(c3)OCO4)C2)c1 (centres unmarked),-64.9%
22,CSc1ccccc1C(=O)C1CCCN(Cc2ccncc2)C1 (centres unmarked),-41.7%

row,SMILES,"hERG current change (%, negative = inhibition) at 10uM"
1,C[C@H](N)c1nnc(SCC(=O)c2ccc(Cl)cc2)o1,-6.79%
2,O=C(CN1CCC(n2nnc3cc(C(F)(F)F)ccc32)CC1)N1CCc2ccccc21,-19.9%
3,CC(=O)c1ccc(S(=O)(=O)N(C)C(C)CCc2ccco2)cc1 (centres unmarked),-6.81%
4,Cc1nc2ccccn2c1C(=O)Nc1ccc(Cl)cc1,1.65%
5,O=C(CC1N=C2c3ccccc3N=C(SCc3ccc(F)cc3)N2C1=O)NCc1ccco1 (centres unmarked),-73.9%
6,O=C(Nc1ccc2c(c1)OCO2)c1nn(-c2ccccc2)c(=O)c2ccccc12,11%
7,O=C(CCNC(=O)c1ccc([N+](=O)[O-])cc1)Nc1ccc(N2CCOCC2)cc1N1CCOCC1,-4.63%
8,COc1ccc(-c2noc(CCC(=O)NC3CCN(Cc4ccccc4)CC3)n2)cc1,-45.7%
9,O=C(c1ccccc1)c1ccc(C(=O)N2CCN(c3ccc(F)cc3)CC2)o1,-78.4%
10,O=C(C[n+]1ccc2ccccc2c1)c1ccc(NC(=O)c2ccccc2)cc1.[Br-],-0.135%
11,COc1ccc(/C=C/CN2CCC(Oc3ccc(C(=O)N4CCCCC4)cc3)CC2)cc1,-53.6%
12,CC1=CC(=O)C(C(C)C)=C/C1=N/OC(=O)c1cccc([N+](=O)[O-])c1,7.36%
13,CCOc1ccccc1NC(=O)NNS(=O)(=O)c1cc(C)ccc1C,6.71%
14,CCOc1ccc(S(=O)(=O)N2CCC(C(=O)NCCc3ccccc3)CC2)cc1,29.1%
15,CCc1nc(Nc2ccccc2OC)c2oc3ccccc3c2n1.Cl,12.5%
16,CCOc1ccc(NC(=O)c2ccc(-c3csc(C)n3)cc2)cc1,16.5%
17,O=C(CN1CCN(S(=O)(=O)c2ccc(F)cc2)CC1)Nc1cccc(C(F)(F)F)c1,-55.5%
18,Cc1ccc(C2N(c3ccc(Cl)cc3)C(=O)N3CCCN23)cc1 (centres unmarked),-1.05%
19,CCN(CCCNC(=O)C1CCC(=O)N1Cc1ccc(C)cc1)c1cccc(C)c1 (centres unmarked),-24.9%
20,O=[N+]([O-])c1ccccc1S(=O)(=O)N(CC(O)CN1CCCCC1)c1ccccc1 (centres unmarked),-29.9%
21,CC(C)Cc1ccc(CN2CCCC(NC(=O)c3cccc(-n4cnnc4)c3)C2)cc1 (centres unmarked),-81%
22,O=C(Nc1ccc2ncccc2c1)c1cc(Cl)ccc1Cl,12.6%

row,SMILES,"hERG current change (%, negative = inhibition) at 10uM"
1,CC1CCN(C(=O)C(NS(=O)(=O)c2cccc3nsnc23)C(C)C)CC1 (centres unmarked),-5.48%
2,CN(C)CCCN(C(=O)c1sc2ccccc2c1Cl)c1nc2ccc(F)cc2s1.Cl,-19.7%
3,Cn1c(SCC(=O)Nc2ccccc2)nnc1C(F)(F)F,32.6%
4,CCOC(=O)c1sc(NC(=O)C(CC)Sc2nnc3c4ccccc4n(CC)c3n2)nc1C (centres unmarked),-59.4%
5,Cc1ccc(C(=O)NC(C)c2ccc(-n3ccnc3)cc2)c(C)c1 (centres unmarked),-57.4%
6,O=S(=O)(NNC(=S)NCC1CCCO1)c1cc(Cl)ccc1Cl (centres unmarked),9.42%
7,COc1cc2cc(C)nc(Cc3cccc4ccccc34)c2cc1OC,8.53%
8,Cc1nc2ccc(NC(=O)N3CCC(c4ccccc4)C3)cc2nc1C (centres unmarked),-11.4%
9,CC(C)CC(=O)Nc1cccc(-c2nc3ccccc3[nH]2)c1,-16.5%
10,CC(=O)c1cccc(CN2CCC(CO)(CCCc3ccccc3)CC2)c1,-63.9%
11,O=C(COC(=O)c1ccc(S(=O)(=O)N2CCOCC2)cc1)NCc1cccs1,2.5%
12,NS(=O)(=O)c1ccc(NC(=O)CN2CCN(S(=O)(=O)c3ccc(F)cc3)CC2)cc1,7.15%
13,CN(CCCOc1ccccc1Br)Cc1ccccc1,-22.1%
14,CCN(CC(=O)NCc1cccs1)S(=O)(=O)c1cccc(C(C)=O)c1,0.039%
15,Cc1cc(OC(=O)c2ccccc2Cl)ccc1N1C(=O)CCC1=O,-1.98%
16,COc1cccc(=O)c2c(C)n(C)c(C)c12,-24.7%
17,Cc1sc2ncnc(NCCc3ccc(S(N)(=O)=O)cc3)c2c1C,12.6%
18,Cc1ccc2c(CC(=O)Nc3c(C)n(C)n(-c4ccccc4)c3=O)coc2c1,-7.21%
19,O=C1C2C3C=CC(C3)C2C(=O)N1Nc1ccc([N+](=O)[O-])cc1[N+](=O)[O-] (centres unmarked),3.34%
20,CCOc1ccc(Nc2nc(N)nc(CN(C)C3CCCCC3)n2)cc1,-71.5%
21,Cc1cccc(NC(=O)c2ccc(CN3CCN(Cc4ccccc4)CC3)cc2)c1,-80.3%
22,O=C(CSc1ccc([N+](=O)[O-])cc1)NCC1CCCCC1,-15%

row,SMILES,"hERG current change (%, negative = inhibition) at 10uM"
1,Cc1ccc(C(=O)C(OC(=O)CNC(=O)c2ccc(Cl)cc2)c2ccccc2)cc1 (centres unmarked),2.15%
2,CC(C)c1ccc(N(CC(=O)NC(C)(C)C)C(=O)CCC(=O)Nc2nccs2)cc1,2.7%
3,Cc1ccc(N2CC(C(=O)OCC(=O)c3ccc[nH]3)CC2=O)cc1 (centres unmarked),-24.2%
4,COc1ccc(CN2CCc3c([nH]c4ccccc34)C2)c(OC)c1C,-62.4%
5,CSCc1ccc(C(=O)N2CCCC(Nc3ccc(F)cc3)C2)o1 (centres unmarked),-18.7%
6,Cc1ccc(Nc2nc(N)c3ccccc3n2)cc1Cl.Cl,9.26%
7,Cc1cc(C[n+]2ccsc2N)c2ncccc2c1.[Br-],-48.2%
8,COc1ccc(S(=O)(=O)N2CCN(Cc3cc(OC)c(OC)cc3OC)CC2)cc1.O=C(O)C(=O)O,-11.5%
9,CCOC(=O)C1(Cc2ccccc2)CCN(Cc2cccn2-c2nccs2)CC1,-82%
10,CN(C)CC(C)(C)CNC(=O)c1cc(=O)c2ccccc2o1.Cl,19.6%
11,CC(=O)c1ccc(NC(=O)C(C)Nc2ccc(Cl)cc2)cc1 (centres unmarked),-4.45%
12,Cc1ccc(-c2cc(-c3ccccc3)cc(-c3ccccc3)[n+]2-c2ccc(C(=O)O)cc2)cc1.[O-][Cl+3]([O-])([O-])[O-],4.17%
13,Cc1cccc(-n2ncc3c(N4CC(C)CC(C)C4)ncnc32)c1 (centres unmarked),8%
14,COc1ccc(N(CC(=O)NCc2ccccc2)S(=O)(=O)c2c(C)n[nH]c2C)cc1,-35.6%
15,O=[N+]([O-])c1ccc2c(OCc3nnc(-c4ccccc4Br)o3)ncnc2c1,-74.1%
16,Cc1ccc2c(C(=O)N3CCN(c4ccccc4)CC3)cc(-c3cccnc3)nc2c1C,4.03%
17,CCCNC(=O)c1cc(Cl)c(NC(=O)C2=CSCCO2)cc1OC,16.5%
18,CCOC(=O)C1CCCN(C(=O)c2ccc(Cl)cc2)C1 (centres unmarked),0.557%
19,CC(SCc1ccccc1)C(=O)NC1CCCC1 (centres unmarked),3.27%
20,Cc1ccc(CC(=O)N2CCN(Cc3ccccc3)CC2)cc1,4.07%
